Data on 40 compounds can be found in PubChem BioAssay (Tox21).

Active and inactive are the calls of the source. Where a call stands in place of a potency, no number is given. The call rests on the fitted dose curve.

This assay deals with Muscarinic acetylcholine receptor M1 (Homo sapiens) (UniProt P11229). In words: Cholinergic receptor muscarinic 1 (CHRM1) small molecule agonists, cell-based qHTS assay (AID 1963589). Further: nearly all actives have a fitted effect of over 35% in size. Conditions: CHRM1-CHO cells, agonist mode, calcium flux fluorescence; series mostly up to 76.8 µM. The text has this: National Center for Advancing Translational Sciences [NCATS]
Muscarinic acetylcholine receptor M1 (Homo sapiens), sequence (P11229 whole entry, looked up): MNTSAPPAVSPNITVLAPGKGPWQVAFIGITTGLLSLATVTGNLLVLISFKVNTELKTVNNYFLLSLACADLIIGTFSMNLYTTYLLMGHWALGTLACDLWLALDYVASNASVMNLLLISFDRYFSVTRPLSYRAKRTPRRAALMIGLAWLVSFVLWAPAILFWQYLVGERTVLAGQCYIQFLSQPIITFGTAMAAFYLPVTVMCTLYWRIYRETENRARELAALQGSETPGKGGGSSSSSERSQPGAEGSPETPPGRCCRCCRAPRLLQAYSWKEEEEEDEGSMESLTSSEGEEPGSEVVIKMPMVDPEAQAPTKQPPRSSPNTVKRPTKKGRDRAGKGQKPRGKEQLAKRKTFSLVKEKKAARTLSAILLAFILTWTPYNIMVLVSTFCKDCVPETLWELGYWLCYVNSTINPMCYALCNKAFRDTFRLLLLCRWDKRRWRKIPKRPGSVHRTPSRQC
Division of Preclinical Innovation [DPI]
U.S. Environmental Protection Agency [EPA]
National Institutes of Environmental Health Sciences [NIEHS]
National Toxicology Program [NTP]
U.S. Food and Drug Administration [FDA]
The CHRM1 is a muscarinic receptor. This receptor plays a crucial role in learning and memory processes and has long been identified as a promising therapeutic target for the improvement of cognitive decline in Alzheimer's disease (AD). The CHRM1-CHO cell line stably expressing human muscarinic acetylcholine receptor M1 (CHRM1) can be used for screening agonists and antagonists of interactions between CHRM1 and its ligands. The CHRM1-CHO Calcium Flux Assay is a homogeneous fluorescence-based assay for detecting the intracellular calcium level using FDSS kinetic plate reader system.
CHRM1-CHO cells were dispensed at 1000 cells/3uL/well in 1536-well black-clear bottom plates using a Multidrop Dispenser. After the assay plates were incubated at a 37 C/5% CO2 incubator for 18 h, 3 uL of Dye Loading Buffer was transferred to the assay plate by a Flying Reagent Dispenser. The assay plates were incubated at 37 C for 1h. For agonist mode, 23 nL of compounds dissolved in DMSO, positive controls or DMSO only was transferred to the assay plate by a pin tool. […] Each test compound was measured at 15 concentrations in three independent runs.
(In general: qHTS replaces the single test concentration by a dilution series.)
Regarding `CS(=O)(=O)NC(=O)c1cc(Oc2ccc(C(F)(F)F)cc2Cl)ccc1[N+](=O)[O-]`, the Potency entry was “inactive”.

Consider `COC(=O)NC(=S)Nc1ccccc1NC(=S)NC(=O)OC`, for which the Potency entry is “inactive”.

For `c1cc2c(c(N3CCNCC3)c1)OCCO2`, the Potency entry is “inactive”.

As to `COC(=O)c1sccc1S(=O)(=O)NC(=O)Nc1nc(C)nc(OC)n1`, the Potency entry was “inactive”.

`CN(C)C(=O)Nc1cccc(C(F)(F)F)c1`: the Potency entry was “inactive”.

For `N#Cc1cc([N+](=O)[O-])ccc1N`, the Potency result is “inactive”.

With `COS(=O)(=O)OC`, the Potency entry was “inactive”.

For the compound `CCCCCCCCCCCCCCCCCC(=O)O`, the Potency entry is “inactive”.

For the compound `Oc1ccccc1-c1ccccc1`, the Potency result was “inactive”.

As to `Brc1c(Br)c(Br)c(Oc2c(Br)c(Br)c(Br)c(Br)c2Br)c(Br)c1Br`, the activation is -0.663% [at 15.8 µM] (inactive).

For `Cl/C=C\CCl`, the Potency entry was “inactive”.

Consider `O=c1nc(O)n(Cl)c(=O)n1Cl`, for which the Potency result was “inactive”.

For `CNC(=O)Oc1ccccc1OC(C)C`, the Potency result was “inactive”.

As to `CCOP(=O)(OCC)SCCSCC`, the Potency entry is “inactive”.

`CCC(Br)(CC)C(=O)NC(N)=O`: the Potency entry was “inactive”.

For `Nc1cnn(-c2ccccc2)c(=O)c1Cl`, the Potency result was “inactive”.

On to `Clc1ccc(C(c2ccc(Cl)cc2)C(Cl)(Cl)Cl)cc1`, for which the Potency result is “inactive”.

For `CCC(Cl)[N+](=O)[O-]` (stereo not given), the Potency entry was “inactive”.

Take `S=C=S`: the Potency entry was “inactive”.

On to `O=S(=O)(O)C(F)(F)C(F)(F)C(F)(F)C(F)(F)C(F)(F)C(F)(F)C(F)(F)C(F)(F)F`, for which the Potency entry is “inactive”.

On to `CN(C)c1ccc(C(=O)c2ccc(N(C)C)cc2)cc1`, for which the Potency entry was “inactive”.

For `CC(C)CON=O`, the Potency entry is “inactive”.

For the compound `CCCCCCCCCCCCn1cc[n+](C)c1`, the Potency result is “inactive”.

As to `C=CC(C)=O`, the Potency entry was “inactive”.

Take `Nc1cccnc1`: the Potency entry was “inactive”.

As for `Clc1ccc(C(Cl)(Cl)Cl)cc1`, the Potency result is “inactive”.

For `O=Cc1ccc(Cl)cc1Cl`, the Potency result was “inactive”.

Regarding `Cn1c(N)nc2c3cccnc3ccc21`, the Potency result is “inactive”.

Turning to `O=C(Cl)C(Cl)Cl`, the Potency entry is “inactive”.

Consider `CC(C)=CC1C(C(=O)OCN2C(=O)C3=C(CCCC3)C2=O)C1(C)C` (stereo not given), for which the Potency entry was “inactive”.

As to `Cc1ccccc1[N+](=O)[O-]`, the Potency entry was “inactive”.

For `Clc1ccc(Cl)cc1`, the Potency entry was “inactive”.

Regarding `ClCc1ccccn1`, the Potency entry was “inactive”.

For `c1ccc(CN2CCNCC2)cc1`, the Potency result is “inactive”.

With `CCOC(=O)c1ccccc1N`, the Potency result was “inactive”.

With `CNC`, the Potency result is “inactive”.

In the case of `[N-]=[N+]=[N-]`, the Potency entry was “inactive”.

Take `COc1cccc(C=O)c1`: the Potency entry is “inactive”.

Take `Cc1ccccc1CCl`: the Potency result was “inactive”.

In the case of `Oc1ccc(Cl)cc1Cc1ccccc1`, the Potency entry is “inactive”.
